This passage reports outcome and Potency results from PubChem BioAssay (Tox21).

Assay [1] has as its target Thyrotropin receptor (Homo sapiens) (UniProt P16473). Briefly: qHTS assay to identify small molecule antagonists of the thyroid stimulating hormone receptor (TSHR) signaling pathway (AID 1259385; calls by dose curve; also: nearly all actives have a fitted effect of over 20% in size). The procedure, abridged:
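TSHR-HEK293 cells were plated and held 18 h at 37C/5% CO2, then given compound plus Ro20-1724 and stimulated with TSH at 1.5 ng/mL final. After 30 min at room temperature, cAMP was detected with cAMP-d2/anti-cAMP-cryptate (1 h) by fluorescence.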
A general note: qHTS replaces the single test concentration by a dilution series.

Assay [2] in a line: qHTS assay to identify small molecule agonists of the estrogen receptor alpha (ER-alpha) signaling pathway in the presence of an antagonist - cell viability counter screen (AID 1259386).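 Also: series mostly up to about 92 µM; cells exposed to compounds for 22 h at 37 °C before the viability read; nearly all actives have a fitted effect of over 30% in size.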 The procedure, abridged:
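ICI-182,780 at 10.0nM final accompanies the compound titration (15 concentrations, 22hr, 37C) on VM7Luc4E2 cells. The CellTiter-Fluor fluorescence readout runs in the same wells as the luciferase assay.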

Assay [3] has as its target Progesterone receptor (Homo sapiens) (UniProt P06401). Briefly: qHTS assay to identify small molecule agonists of the progesterone receptor (PR) signaling pathway (AID 1346784; calls by dose curve; also: nearly all actives have a fitted effect of over 30% in size; also: potency is read from the fitted curve at half-maximal effect). In a few lines:
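Cells (PR-UAS-bla HEK 293T, GripTite) were plated in assay medium containing 2% charcoal-stripped FBS and incubated 6 hr. Test compounds in DMSO were added for 16 hr at 37C. FRET substrate was then loaded for 2 hr at room temperature before fluorescence reading.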

Assay [4] shares this target. Put plainly: qHTS assay to identify small molecule antagonists of the progesterone receptor (PR) signaling pathway (AID 1346795; active = well fitted inhibition curve with a large enough effect in the signal ratio in the repeat runs, not every such curve was filed as active; the % refers to the signal ratio; also: potency is read from the fitted curve at half-maximal effect). The procedure, abridged:
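Antagonist mode: compounds tested against 1 nM (final) promegestone stimulation in HEK293T cells expressing PR-UAS-bla reporter, 16 hr at 37C, 5% CO2; beta-lactamase activity detected via B/G FRET substrate after 2 hr at room temperature.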

Assay [5] in a line: qHTS assay to identify small molecule antagonists of the progesterone receptor (PR) signaling pathway - cell viability counter screen (AID 1346798). Also: series mostly up to about 92 µM; nearly all actives have a fitted effect of over 50% in size. In a few lines:
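Counter screen for cytotoxicity: viability of PR-UAS-bla HEK293T cells was measured with CellTiter-Glo luminescence following 16 hr compound exposure in the presence of R5020.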

Assay [6] can be described thus: qHTS assay to identify small molecule agonists of the progesterone receptor (PR) signaling pathway - cell viability counter screen (AID 1346799; calls by dose curve; also: nearly all actives have a fitted effect of over 45% in size). In a few lines:
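Cells (PR-UAS-bla HEK293T) are plated at 3,000/well in 2% charcoal-stripped FBS medium, rested 6 hr, dosed and incubated 16 hr at 37C. CellTiter-Glo is then added and luminescence measured after 30 min at room temperature.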

Assay [7] in a line: qHTS assay to identify small molecule antagonists of the TGF-beta/Smad signaling pathway - cell viability counter screen (AID 1346824). Also: nearly all actives have a fitted effect of over 50% in size. In a few lines:
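SBE-bla HEK 293T cells were plated overnight at 37 C, then given compounds in DMSO plus TGF-beta1 (added as 0.25 ng/mL solution) for 5 hr. After the bla read, CellTiter-Glo was added to the same wells and luminescence read after 30 min at room temperature.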

Assay [8] can be described thus: qHTS assay to identify small molecule agonists of the TGF-beta/Smad signaling pathway - cell viability counter screen (AID 1346829). Also: top concentration of the series differs between compounds; nearly all actives have a fitted effect of over 45% in size. The procedure, abridged:
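SBE-bla HEK 293T cells plated overnight, compound exposure 5 hr at 37 C. Viability read in the same wells by CellTiter-Glo luminescence after 30 min at room temperature, following the beta-lactamase read.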

Assay [9] in a line: qHTS assay to identify small molecule agonists of the TGF-beta/Smad signaling pathway (AID 1346859; active = well fitted activation curve with a large enough effect in the signal ratio in the repeat runs, not every such curve was filed as active; the % refers to the signal ratio; also: series mostly up to about 77 µM). The procedure, abridged:
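Reporter line: HEK 293T with stably integrated SBE-controlled beta-lactamase. Compound exposure lasts 5 hr at 37 C and 5% CO2; substrate loading follows for 2 hr at room temperature, with emission read at 460 and 530 nm.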

In assay [10] the target is Thyrotropin-releasing hormone receptor (Homo sapiens) (UniProt P34981). Put plainly: qHTS assay to identify small molecule antagonists of the thyrotropin-releasing hormone receptor (TRHR) signaling pathway (AID 1346877; active = well fitted inhibition curve with a large enough effect in the repeat runs, not every such curve was filed as active; also: series mostly up to about 51 µM). The procedure, abridged:
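Screening used HEK293 cells engineered with TRHR, with a brief 5 min room-temperature compound exposure preceding addition of TRH to 1 nM. The read-out was kinetic calcium-dye fluorescence, concentration-response from 15 doses in triplicate.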

Structures are written as SMILES. Where “and” joins values, the source holds several entries; their conditions need not be identical. Equal entries are not always repeated. Records with an inconclusive call do not appear. More than one record can exist for a structure, and the calls need not agree. Calls of active or inactive are those of the source. Unless noted, calls follow the shape of the dose curve; as a rule, active = well fitted curve in the direction sought with a large enough effect in the repeat runs; inconclusive = weak or mixed curves; inactive = no such curve, though single readings can be large; an effect the other way counts as inactive or inconclusive.

Chain of Progesterone receptor (Homo sapiens) (P06401 whole entry, looked up): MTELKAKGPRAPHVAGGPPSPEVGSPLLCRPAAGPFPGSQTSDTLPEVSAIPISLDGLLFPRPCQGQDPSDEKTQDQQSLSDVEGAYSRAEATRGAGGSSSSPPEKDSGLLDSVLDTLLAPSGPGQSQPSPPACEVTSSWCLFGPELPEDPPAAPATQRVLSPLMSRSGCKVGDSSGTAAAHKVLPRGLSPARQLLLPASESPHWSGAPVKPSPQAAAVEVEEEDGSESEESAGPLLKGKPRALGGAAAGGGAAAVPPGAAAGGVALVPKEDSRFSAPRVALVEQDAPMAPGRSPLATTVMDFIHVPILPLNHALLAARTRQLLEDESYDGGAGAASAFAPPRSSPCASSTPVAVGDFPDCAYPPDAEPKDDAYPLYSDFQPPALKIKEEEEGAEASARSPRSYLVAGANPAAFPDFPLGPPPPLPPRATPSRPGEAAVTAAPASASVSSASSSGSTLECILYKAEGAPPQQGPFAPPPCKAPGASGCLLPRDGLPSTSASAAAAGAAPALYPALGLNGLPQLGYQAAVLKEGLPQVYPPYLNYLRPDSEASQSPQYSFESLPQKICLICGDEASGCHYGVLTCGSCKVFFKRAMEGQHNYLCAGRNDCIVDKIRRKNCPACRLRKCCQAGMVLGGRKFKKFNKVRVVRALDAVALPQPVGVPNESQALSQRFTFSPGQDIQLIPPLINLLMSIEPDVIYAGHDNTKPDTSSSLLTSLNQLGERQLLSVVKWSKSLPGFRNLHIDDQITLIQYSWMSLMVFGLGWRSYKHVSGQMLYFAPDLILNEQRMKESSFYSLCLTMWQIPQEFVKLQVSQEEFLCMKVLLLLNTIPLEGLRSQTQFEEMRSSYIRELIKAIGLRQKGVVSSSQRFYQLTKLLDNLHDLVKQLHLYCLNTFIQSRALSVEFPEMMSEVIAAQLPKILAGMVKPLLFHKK
Chain of Thyrotropin-releasing hormone receptor (Homo sapiens) (P34981 whole entry, looked up): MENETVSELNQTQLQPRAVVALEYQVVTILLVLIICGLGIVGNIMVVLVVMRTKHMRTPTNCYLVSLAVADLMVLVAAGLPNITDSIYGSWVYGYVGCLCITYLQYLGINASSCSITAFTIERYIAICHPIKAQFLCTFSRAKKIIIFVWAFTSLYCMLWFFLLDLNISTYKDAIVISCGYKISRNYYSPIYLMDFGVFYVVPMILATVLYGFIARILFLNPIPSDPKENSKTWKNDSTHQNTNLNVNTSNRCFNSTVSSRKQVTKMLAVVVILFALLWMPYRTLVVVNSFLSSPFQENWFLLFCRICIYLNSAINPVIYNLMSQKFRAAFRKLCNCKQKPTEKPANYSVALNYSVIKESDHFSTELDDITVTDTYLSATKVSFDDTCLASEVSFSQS
Chain of Thyrotropin receptor (Homo sapiens) (P16473 whole entry, looked up): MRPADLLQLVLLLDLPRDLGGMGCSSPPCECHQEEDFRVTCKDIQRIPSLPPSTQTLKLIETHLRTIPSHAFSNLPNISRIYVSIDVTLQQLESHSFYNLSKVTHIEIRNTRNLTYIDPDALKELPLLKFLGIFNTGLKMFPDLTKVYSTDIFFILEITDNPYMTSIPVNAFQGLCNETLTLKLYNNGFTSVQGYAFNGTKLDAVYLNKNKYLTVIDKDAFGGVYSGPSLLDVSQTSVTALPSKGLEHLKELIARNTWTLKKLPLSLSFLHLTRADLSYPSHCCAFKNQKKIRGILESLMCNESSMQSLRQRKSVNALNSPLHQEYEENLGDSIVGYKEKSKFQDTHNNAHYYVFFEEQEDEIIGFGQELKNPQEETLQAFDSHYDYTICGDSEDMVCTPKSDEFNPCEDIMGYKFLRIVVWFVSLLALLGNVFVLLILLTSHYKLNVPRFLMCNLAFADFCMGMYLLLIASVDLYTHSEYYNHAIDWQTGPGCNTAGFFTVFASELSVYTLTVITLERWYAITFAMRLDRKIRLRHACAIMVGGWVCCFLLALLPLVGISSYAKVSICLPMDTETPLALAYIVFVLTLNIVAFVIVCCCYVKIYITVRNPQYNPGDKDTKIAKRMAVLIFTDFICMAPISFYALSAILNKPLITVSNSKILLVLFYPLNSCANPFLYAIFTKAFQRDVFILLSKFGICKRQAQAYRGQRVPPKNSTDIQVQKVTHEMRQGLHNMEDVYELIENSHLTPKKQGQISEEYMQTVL

On to `CNC(=O)O/N=C(\SC)C(=O)N(C)C`, for which the call in [1], in assay [6] and in assay [9] was inactive. Moreover, the Potency entry in assay [2], in assay [3], in [4], in assay [5], in [7] and in assay [8] was “inactive” throughout.

Take `O=[N+]([O-])c1ccc(Cl)cc1`: the compound was classed as inactive in assay [1], in assay [6], in assay [9] and in assay [10]. Also, the Potency result in assay [2], in assay [3], in [4], in assay [5], in assay [7] and in assay [8] was “inactive” throughout.

For `OCc1ccco1`, the result in [1], in assay [6], in [9] and in assay [10] was inactive. The Potency entry in assay [2], in assay [3], in assay [4], in [5], in assay [7] and in assay [8] was “inactive” throughout.

`CN1C(=O)CCS(=O)(=O)C1c1ccc(Cl)cc1` (stereo unspecified): the compound was called inactive in [1], in assay [6] and in assay [9]. For the same compound, the Potency entry in [2], in assay [3], in [4], in [5], in assay [7] and in assay [8] was “inactive” each time.

For the compound `O=C(O)C1C(C(=O)O)C2(Cl)C(Cl)=C(Cl)C1(Cl)C2(Cl)Cl` (stereo unspecified), the outcome in [1], in assay [6] and in [9] was inactive. The Potency result in assay [2], in [3], in assay [4], in [5], in [7] and in assay [8] was “inactive” each time.

On to `NNc1ccccc1`, for which the call in assay [1], in assay [6] and in assay [9] was inactive. For the same compound, the Potency result in [2], in assay [3], in assay [4], in assay [5], in assay [7] and in assay [8] was “inactive” each time.

Regarding `C=CC#N`, the call in [1], in assay [6], in assay [9] and in assay [10] was inactive. Besides, the Potency entry in assay [2], in assay [3], in [4], in [5], in [7] and in [8] was “inactive” each time.

Regarding `Nc1cccc(Cl)c1`, the result in assay [1], in assay [6] and in [9] was inactive. In addition, the Potency entry in assay [2], in assay [3], in [4], in assay [5], in assay [7] and in assay [8] was “inactive” in each case.

For `CNC(=O)O/N=C/C(C)(C)SC`, the outcome in [1], in assay [6], in assay [9] and in assay [10] was inactive. The Potency entry in [2], in assay [3], in assay [4], in assay [5], in assay [7] and in [8] was “inactive” each time.

As for `O=C(O)c1cc(Oc2ccc(C(F)(F)F)cc2Cl)ccc1[N+](=O)[O-]`, the result in [1], in [6], in [9] and in assay [10] was inactive. For the same compound, the Potency entry in assay [2], in assay [3], in assay [4], in assay [5], in assay [7] and in [8] was “inactive” each time.

Turning to `Nc1nc(N)nc(NC2CC2)n1`, the outcome in assay [1], in [6], in [9] and in [10] was inactive. In addition, the Potency result in assay [2], in assay [3], in assay [4], in assay [5], in [7] and in [8] was “inactive” in each case.

In the case of `OC[C@@H](O)[C@H]1O[C@@H]2O[C@H](C(Cl)(Cl)Cl)O[C@@H]2[C@H]1O`, the compound was classed as inactive in assay [1], in assay [6], in assay [9] and in assay [10]. For the same compound, the Potency entry in [2], in [3], in [4], in assay [5], in assay [7] and in assay [8] was “inactive” in each case.

On to `Cl[C@H]1OCCO[C@@H]1Cl`, for which the outcome in [1], in [6], in assay [9] and in assay [10] was inactive. Also, the Potency result in assay [2], in assay [3], in assay [4], in assay [5], in assay [7] and in [8] was “inactive” throughout.

As for `Cc1ccccc1N`, the result in [1], in assay [6] and in assay [9] was inactive. Besides, the Potency result in [2], in [3], in assay [4], in assay [5], in assay [7] and in [8] was “inactive” throughout.

On to `COc1nc(NC(C)C)nc(NC(C)C)n1`, for which the compound was classed as inactive in assay [1], in assay [6], in [9] and in assay [10]. The Potency entry in assay [2], in assay [3], in [4], in assay [5], in [7] and in assay [8] was “inactive” throughout.

With `N#CN=C(N)N`, the call in assay [1], in assay [6], in assay [9] and in [10] was inactive. In addition, the Potency result in [2], in [3], in assay [4], in [5], in [7] and in assay [8] was “inactive” each time.

For the compound `Clc1cnc(Oc2ccc(Oc3ncc(Cl)cc3Cl)cc2)c(Cl)c1`, the compound was classed as inactive in [1], in assay [6] and in assay [9]. Also, the Potency result in assay [2], in assay [3], in [4], in [5], in [7] and in assay [8] was “inactive” throughout.

On to `Oc1ccc(Cl)cc1`, for which the compound was classed as inactive in [1], in [6], in assay [9] and in assay [10]. Moreover, the Potency result in assay [2], in [3], in assay [4], in assay [5], in assay [7] and in assay [8] was “inactive” in each case.

For the compound `CNC(=O)Oc1cccc2ccccc12`, the compound was called inactive in assay [1], in [6], in assay [9] and in [10]. Besides, the Potency entry in assay [2], in assay [3], in assay [5], in assay [7] and in assay [8] was “inactive” each time. In addition, the Potency in [4] is 27.1 µM (active) and 30.6 µM (active).

Regarding `Cc1cccc(N)c1C`, the compound was called inactive in assay [1], in [6], in assay [9] and in [10]. Further, the Potency entry in assay [2], in assay [4], in assay [5], in assay [7] and in assay [8] was “inactive” throughout. Moreover, the Potency in assay [3] is 15.9 µM (active) and inactive.

With `Cc1ccc(N)cc1`, the outcome in [1], in [6] and in assay [9] was inactive. For the same compound, the Potency entry in assay [2], in assay [3], in assay [4], in [5], in assay [7] and in assay [8] was “inactive” in each case.

For the compound `[N-]=[N+]=CC(=O)OC[C@H](N)C(=O)O`, the outcome in [1], in assay [6] and in [9] was inactive. The Potency result in assay [2], in assay [3], in assay [4], in assay [5], in assay [7] and in [8] was “inactive” in each case.
